Laboratory results from PubChem BioAssay.
Activity calls are given as the source filed them. Unless noted, no rule for the calls is given here.

Tests used:
[1] = anti-His antibody binders, primary screen, artefact control for SMM control protein annotation, biochemical, small-molecule microarray, 635 nm fluorescence (AID 1128); details: anti-His Alexa647 antibody binding, higher = more signal;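 also: score merges feature fluorescence with signal-to-noise for each printed compound spot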
[2] = test system: Human papillomavirus type 1a E7 protein (residues 1-88); assay: HPV1a E7 small-molecule binders, primary screen, biochemical, small-molecule microarray, residues 1-88, 635 nm (AID 1129); details: small-molecule microarray binding, fluorescence 635 nm; higher = more signal
[3] = molecular target: Focal adhesion kinase 1 (Homo sapiens) (UniProt Q05397); assay: small-molecule microarray binders of FAK, primary screen, biochemical, 635/667 nm fluorescence, BSA, DTT (AID 1130); details: PTK2 binding, 635 nm fluorescence, higher = more signal;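 also: composite of spot emission at 667 nm and signal to noise over triplicate slides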
Focal adhesion kinase 1 (Homo sapiens), sequence (Q05397 whole entry, looked up): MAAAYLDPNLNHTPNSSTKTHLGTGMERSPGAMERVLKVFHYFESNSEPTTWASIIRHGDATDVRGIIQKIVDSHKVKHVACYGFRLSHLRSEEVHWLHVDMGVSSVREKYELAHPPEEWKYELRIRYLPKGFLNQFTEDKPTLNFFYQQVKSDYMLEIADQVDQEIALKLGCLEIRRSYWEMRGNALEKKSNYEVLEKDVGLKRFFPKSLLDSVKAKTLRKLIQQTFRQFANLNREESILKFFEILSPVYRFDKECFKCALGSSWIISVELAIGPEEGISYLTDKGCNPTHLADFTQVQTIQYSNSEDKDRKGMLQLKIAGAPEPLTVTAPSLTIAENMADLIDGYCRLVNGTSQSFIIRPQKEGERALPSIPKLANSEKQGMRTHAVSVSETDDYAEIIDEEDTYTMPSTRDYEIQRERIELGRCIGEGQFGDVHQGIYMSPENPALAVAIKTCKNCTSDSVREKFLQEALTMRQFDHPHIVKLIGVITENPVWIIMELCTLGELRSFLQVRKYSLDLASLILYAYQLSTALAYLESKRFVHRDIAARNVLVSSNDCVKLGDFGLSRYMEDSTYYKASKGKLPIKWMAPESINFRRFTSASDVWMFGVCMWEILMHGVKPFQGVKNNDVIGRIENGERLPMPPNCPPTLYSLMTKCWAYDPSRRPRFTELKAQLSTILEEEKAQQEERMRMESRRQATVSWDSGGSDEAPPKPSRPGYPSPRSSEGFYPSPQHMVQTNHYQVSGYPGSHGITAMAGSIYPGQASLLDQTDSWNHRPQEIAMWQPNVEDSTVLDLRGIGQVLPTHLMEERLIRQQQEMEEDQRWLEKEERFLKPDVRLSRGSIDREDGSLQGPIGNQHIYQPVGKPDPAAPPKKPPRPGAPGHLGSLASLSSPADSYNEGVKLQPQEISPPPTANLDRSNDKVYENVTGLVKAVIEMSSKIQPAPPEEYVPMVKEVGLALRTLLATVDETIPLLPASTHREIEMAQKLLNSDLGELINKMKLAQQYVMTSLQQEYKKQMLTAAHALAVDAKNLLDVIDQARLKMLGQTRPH

[4] = test system: Fibrinogen (Alexa647-labelled); assay: fibrinogen binders on compound microarrays, profiling panel, artefact control for SMM control-protein annotation, biochemical, small-molecule microarray, 635/667 nm fluorescence (AID 1131); details: fibrinogen-A647 binding fluorescence, higher = more signal;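 also: z-score merges 667 nm fluorescence with per-spot signal-to-noise over triplicate slides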
[5] = molecular target: Follistatin (Homo sapiens) (UniProt P19883); assay: follistatin binders on small-molecule microarrays, primary screen, biochemical, small-molecule microarray, 635/667 nm fluorescence (AID 1132); details: FST binding, 635 nm fluorescence, higher = more signal
Follistatin (Homo sapiens), sequence (P19883 whole entry, looked up): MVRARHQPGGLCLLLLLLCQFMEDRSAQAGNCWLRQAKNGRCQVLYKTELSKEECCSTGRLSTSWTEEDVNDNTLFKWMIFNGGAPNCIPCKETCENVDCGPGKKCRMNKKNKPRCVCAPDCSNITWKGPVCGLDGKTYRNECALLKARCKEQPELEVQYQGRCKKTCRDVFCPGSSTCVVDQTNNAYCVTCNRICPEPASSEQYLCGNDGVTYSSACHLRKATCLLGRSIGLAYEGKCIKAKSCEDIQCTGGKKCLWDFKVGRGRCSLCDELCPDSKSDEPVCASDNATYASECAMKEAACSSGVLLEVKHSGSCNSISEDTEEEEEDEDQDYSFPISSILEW

[6] = molecular target: Fibroblast growth factor 2 (Homo sapiens) (UniProt P09038); assay: FGF2 binders on small-molecule microarrays, primary screen, biochemical, small-molecule microarray, 635/667 nm fluorescence (AID 1133); details: small-molecule microarray binding, FGF2, fluorescence 635/667; higher = more signal
Fibroblast growth factor 2 (Homo sapiens), sequence (P09038 whole entry, looked up): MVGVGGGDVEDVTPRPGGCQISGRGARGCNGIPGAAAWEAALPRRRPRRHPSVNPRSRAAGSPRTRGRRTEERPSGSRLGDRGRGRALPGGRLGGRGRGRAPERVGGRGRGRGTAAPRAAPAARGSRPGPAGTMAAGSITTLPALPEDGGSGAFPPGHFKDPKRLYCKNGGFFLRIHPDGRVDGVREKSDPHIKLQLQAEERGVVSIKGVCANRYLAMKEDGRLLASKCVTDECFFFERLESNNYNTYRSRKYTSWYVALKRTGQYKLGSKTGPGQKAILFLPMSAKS

[7] = mitochondrial membrane potential change in A549 cells, profiling panel, cell-based, JC-1 fluorescence, basal, 24 h, 100 nL (AID 1138); details: higher = more signal;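 also: A549 lung adenocarcinoma cells under basal conditions with no added stimulus; test concentration not given here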
Lefty1 = Lefty1 binders on small-molecule microarrays, primary screen, biochemical, small-molecule microarray, 635/667 nm fluorescence (AID 1139); details: small-molecule microarray binding, fluorescence 635/667; higher = more signal
[8] = test system: wheat germ agglutinin (Triticum aestivum), Alexa647-labelled; assay: wheat germ agglutinin binders on compound microarrays, profiling panel, artefact control for SMM control-protein annotation, biochemical, small-molecule microarray, 635/667 nm fluorescence (AID 1140); details: WGA-A647 binding, 635 nm fluorescence, higher = more signal;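 also: score merges 667 nm feature emission with signal to noise over triplicate slides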
[9] = molecular target: Luciferin 4-monooxygenase (Photinus pyralis) (UniProt P08659); assay: firefly luciferase enzyme inhibitors, primary screen, biochemical, luminescence, purified enzyme, 2006 set (AID 1141); details: SteadyGlo luminescence, 30 min, higher = more signal, called active from +8 up or from −8 down;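 also: cell-free assay with purified firefly luciferase at 100 ng per well in PBS; test concentration not given here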
Luciferin 4-monooxygenase (Photinus pyralis), sequence (P08659 whole entry, looked up): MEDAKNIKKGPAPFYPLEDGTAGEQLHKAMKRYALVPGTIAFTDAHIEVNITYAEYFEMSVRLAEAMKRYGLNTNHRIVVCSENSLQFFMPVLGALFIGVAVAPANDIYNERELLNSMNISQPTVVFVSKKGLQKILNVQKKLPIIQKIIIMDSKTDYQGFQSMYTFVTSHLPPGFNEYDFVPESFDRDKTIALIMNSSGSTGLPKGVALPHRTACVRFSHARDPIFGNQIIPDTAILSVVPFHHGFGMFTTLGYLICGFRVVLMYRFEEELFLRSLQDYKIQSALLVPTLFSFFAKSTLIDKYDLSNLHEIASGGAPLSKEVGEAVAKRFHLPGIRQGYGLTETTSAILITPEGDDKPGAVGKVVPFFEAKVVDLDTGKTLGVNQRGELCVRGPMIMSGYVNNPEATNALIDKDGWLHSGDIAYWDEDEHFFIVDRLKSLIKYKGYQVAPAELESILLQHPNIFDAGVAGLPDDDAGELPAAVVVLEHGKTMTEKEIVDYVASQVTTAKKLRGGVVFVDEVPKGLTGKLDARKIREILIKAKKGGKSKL

[10] = test system: Wnt5a (protein binding on small-molecule microarray); assay: Wnt5a binders on small-molecule microarray, primary screen, biophysical, 635/667 nm fluorescence (AID 1142); details: 635 nm fluorescence, higher = more signal;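 also: fluorescence read at 667 nm with signal to noise per printed feature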
[11] = cell viability in Huh7 cells, primary screen, cytotoxicity control for HCV replication inhibitor project, CellTiter-Glo luminescence, basal, 48 h (AID 1143); details: Huh7 HCV replicon, higher = more signal, called active from +8 up or from −8 down;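 also: Huh7 hepatoma cells carrying a hepatitis C replication reporter with no stimulus; test concentration not given here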
[12] = P. aeruginosa biofilm formation inhibitors, primary screen, PAO1 strain, BacTiter-Glo luminescence, LB-PBS (AID 1144); details: 12 h, higher = more signal
[13] = CREB reporter modulators without forskolin, primary screen, cell-based, PC12, CRE-LacZ reporter, unstimulated (AID 1145); details: no forskolin, luminescence, 4.5 h, higher = more signal, called active from +8 up or from −8 down
[14] = CREB reporter modulators under forskolin, primary screen, cell-based, PC12, CRE-LacZ reporter, forskolin-stimulated (AID 1146); details: luminescence, 4.5 h, higher = more signal, called active from +8 up or from −8 down;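 also: PC12 cells with 6xCRE LacZ reporter stimulated by forskolin 10 µM; beta-galactosidase reporter signal reflecting CREB driven transcription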
[15] = molecular target: Streptavidin (Streptomyces avidinii) (UniProt P22629); assay: streptavidin binders on small-molecule microarray, primary screen, artefact control for SMM compound annotation, biophysical, 635/667 nm fluorescence (AID 1147); details: streptavidin binding, higher = more signal;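 also: signal reflects streptavidin binding to arrayed compounds as a control protein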
Streptavidin (Streptomyces avidinii), sequence (P22629 whole entry, looked up): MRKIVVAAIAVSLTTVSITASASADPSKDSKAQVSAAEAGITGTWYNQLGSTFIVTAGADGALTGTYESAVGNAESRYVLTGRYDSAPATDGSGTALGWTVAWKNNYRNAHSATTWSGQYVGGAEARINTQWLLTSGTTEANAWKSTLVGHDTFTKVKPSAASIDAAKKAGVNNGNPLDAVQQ

[16] = small-molecule binders of probe aInhba, primary screen, biochemical, small-molecule microarray, 635/667 nm fluorescence (AID 1148); details: higher = more signal;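 also: score merges 667nm spot fluorescence with signal-to-noise for antibody binding to printed compounds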
Torsin-1A (Homo sapiens) [17] = molecular target: Torsin-1A (Homo sapiens) (UniProt O14656); assay: torsin A binders from cell lysate, primary screen, small-molecule microarray, wild-type, 635/667 nm (AID 1149); details: COS7 hTOR1A-WT lysate, 635 nm fluorescence, higher = more signal
Torsin-1A (Homo sapiens), sequence (O14656 whole entry, looked up): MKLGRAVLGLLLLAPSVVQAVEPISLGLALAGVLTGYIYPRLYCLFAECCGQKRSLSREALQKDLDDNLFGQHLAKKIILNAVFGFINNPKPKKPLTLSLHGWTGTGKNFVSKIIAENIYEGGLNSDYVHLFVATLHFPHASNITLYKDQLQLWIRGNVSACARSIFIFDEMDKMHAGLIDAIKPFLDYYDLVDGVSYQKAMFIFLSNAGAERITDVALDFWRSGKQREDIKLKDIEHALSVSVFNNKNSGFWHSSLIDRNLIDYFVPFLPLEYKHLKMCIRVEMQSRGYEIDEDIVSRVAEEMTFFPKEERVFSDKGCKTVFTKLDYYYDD

Torsin-1A (Homo sapiens) [18] = molecular target: Torsin-1A (Homo sapiens) (UniProt O14656); assay: small-molecule binders of mutant TOR1A in lysate, primary screen, cell lysate, small-molecule microarray, COS7 lysate, 635/667 nm fluorescence (AID 1150); details: COS7 hTOR1A mutant lysate, 635 nm fluorescence, higher = more signal;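 also: score pools 667 nm emission and signal to noise measuring lysate protein binding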
[19] = test system: Sonic hedgehog protein (Shh); assay: small-molecule binders of Shh protein, primary screen, biochemical, small-molecule microarray, 635/667 nm fluorescence (AID 1151); details: small-molecule microarray binding, 635 nm fluorescence; higher = more signal;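 also: Shh protein binding to compounds spotted on small-molecule microarray slides; score combines spot fluorescence intensity with signal-to-noise across triplicate slides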

Structure (SMILES) | composite z-score [1] | composite z-score [2] | composite z-score [3] | composite z-score [4] | composite z-score [5] | composite z-score [6] | z-score [7] | composite z-score (Lefty1) | composite z-score [8] | z-score [9] | composite z-score [10] | z-score [11] | z-score [12] | z-score [13] | z-score [14] | composite z-score [15] | composite z-score [16] | composite z-score (Torsin-1A (Homo sapiens) [17]) | composite z-score (Torsin-1A (Homo sapiens) [18]) | composite z-score [19]
O=C1N(CCS(=O)(=O)c2ccccc2)Cc2ccccc2C[C@@]12COC(c1ccc(OCCCO)cc1)=N2 | 2.25 | 1.26 | 1.04 | 0.841 | 1.4 | 0.962 | 0.367 | 0.619 | 1.15 | -0.966 (inactive) | 0.933 | -4.36 (inactive) | 0.898 (inactive) | -0.183 (inactive) | -2.06 (inactive) | 0.758 | 0.325 | 0.701 | 0.945 | 2.03
C=CCC(OC(C)=O)[C@@H]1[C@@H](N(Cc2cccc3ccccc23)C(=O)Cc2ccc(F)cc2)c2cc(OCCCO)ccc2N1C(=O)Cc1ccc(OC)cc1 (stereo not given in full) | -0.241 | -0.0072 | -0.142 | 0.766 | 0.532 | -0.109 | -0.189 | 0.391 | 0.672 | 0.678 (inactive) | -0.0124 | -0.627 (inactive) | -0.945 (inactive) | -0.579 (inactive) | -0.374 (inactive) | 0.227 | -0.102 | -0.149 | -0.137 | 0.309
CN(C)C(=O)[C@]1(Cc2ccccc2N=[N+]=[N-])N=C(c2ccc(OCCCO)cc2)O[C@@H]1c1ccccc1CN=[N+]=[N-] | 1.28 | 1.25 | 0.651 | 1.06 | 1.23 | 1.06 | 0.417 | 0.624 | 0.763 | -0.307 (inactive) | 0.556 | -4.87 (inactive) | -1.57 (inactive) | 1.57 (inactive) | 0.367 (inactive) | 1.27 | 0.282 | 0.683 | 0.84 | 0.307
CC(C)(C)OC(=O)CC[C@]1(C(=O)O)COC(c2ccc(OCCCO)cc2)=N1 | 0.541 | -0.173 | -0.108 | 0.68 | -0.747 | -1.23 | 0.352 | -0.552 | 0.62 | -0.306 (inactive) | -0.0943 | 0.61 (inactive) | 0.178 (inactive) | 0.694 (inactive) | 0.506 (inactive) | 0.142 | -0.0589 | 0.676 | 1.08 | -2.07
COc1ccc([Si](C)(C)[C@@H]2[C@@H](CC(=O)N(CCO)Cc3ccccc3)O[C@]3(C(=O)N(C)c4c(Br)cc(C)cc43)[C@H]2C)cc1 | 0.926 | 0.304 | 0.19 | -0.537 | 1.08 | 0.957 | -1.33 | 1.17 | 0.114 | -0.314 (inactive) | 0.312 | -5.28 (inactive) | 0.336 (inactive) | 18.2 (active) | 0.429 (inactive) | -0.212 | -0.152 | 0.268 | -0.0496 | 1.91
